According to ChEMBL document CHEMBL1961873, “Compounds: GSK PKIS; Assays: Nanosyn kinase panel” (2012):

Assays:
[1] = target: RAC-alpha serine/threonine-protein kinase (Homo sapiens) (UniProt P31749); settings: at 0.1 µM
[2] = target: RAC-alpha serine/threonine-protein kinase (Homo sapiens) (UniProt P31749); settings: at 1 µM
[3] = target: RAC-beta serine/threonine-protein kinase (Homo sapiens) (UniProt P31751); settings: at 0.1 µM
[4] = target: RAC-beta serine/threonine-protein kinase (Homo sapiens) (UniProt P31751); settings: at 1 µM
[5] = target: RAC-gamma serine/threonine-protein kinase (Homo sapiens) (UniProt Q9Y243); settings: at 0.1 µM
Sequence of RAC-gamma serine/threonine-protein kinase (Homo sapiens) (Q9Y243 whole entry): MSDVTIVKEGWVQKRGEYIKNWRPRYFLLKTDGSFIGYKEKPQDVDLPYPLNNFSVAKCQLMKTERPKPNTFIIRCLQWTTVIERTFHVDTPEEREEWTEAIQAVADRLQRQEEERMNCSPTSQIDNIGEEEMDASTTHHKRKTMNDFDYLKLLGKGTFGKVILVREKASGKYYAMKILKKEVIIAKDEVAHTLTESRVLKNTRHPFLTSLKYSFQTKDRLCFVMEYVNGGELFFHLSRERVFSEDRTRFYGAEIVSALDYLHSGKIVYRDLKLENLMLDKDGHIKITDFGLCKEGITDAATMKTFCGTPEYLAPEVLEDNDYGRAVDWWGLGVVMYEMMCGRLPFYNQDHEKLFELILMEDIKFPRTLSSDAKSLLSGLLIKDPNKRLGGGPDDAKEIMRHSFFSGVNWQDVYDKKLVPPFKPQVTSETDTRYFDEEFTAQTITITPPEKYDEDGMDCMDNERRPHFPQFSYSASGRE

[6] = target: RAC-gamma serine/threonine-protein kinase (Homo sapiens) (UniProt Q9Y243); settings: at 1 µM
[7] = target: G protein-coupled receptor kinase 6 (Homo sapiens) (UniProt P43250); settings: at 0.1 µM
Sequence of G protein-coupled receptor kinase 6 (Homo sapiens) (P43250 whole entry, looked up): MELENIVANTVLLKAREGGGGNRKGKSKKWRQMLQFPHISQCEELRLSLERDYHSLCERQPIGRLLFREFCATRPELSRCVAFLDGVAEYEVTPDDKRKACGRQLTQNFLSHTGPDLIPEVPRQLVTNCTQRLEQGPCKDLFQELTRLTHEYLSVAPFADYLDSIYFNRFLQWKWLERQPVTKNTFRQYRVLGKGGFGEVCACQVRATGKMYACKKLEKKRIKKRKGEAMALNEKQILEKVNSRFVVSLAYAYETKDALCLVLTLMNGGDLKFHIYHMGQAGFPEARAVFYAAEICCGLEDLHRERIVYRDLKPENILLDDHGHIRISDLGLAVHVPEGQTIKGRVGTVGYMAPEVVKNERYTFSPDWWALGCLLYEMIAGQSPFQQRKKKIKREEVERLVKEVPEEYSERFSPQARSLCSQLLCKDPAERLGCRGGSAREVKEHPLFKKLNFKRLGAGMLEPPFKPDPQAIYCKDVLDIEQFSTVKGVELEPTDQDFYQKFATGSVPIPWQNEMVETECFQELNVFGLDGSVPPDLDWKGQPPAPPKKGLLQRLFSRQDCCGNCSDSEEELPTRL

[8] = target: G protein-coupled receptor kinase 6 (Homo sapiens) (UniProt P43250); settings: at 1 µM
[9] = target: T1, Rhodopsin kinase GRK7 (Homo sapiens) (UniProt Q8WTQ7); settings: at 0.1 µM
T1 sequence (whole entry): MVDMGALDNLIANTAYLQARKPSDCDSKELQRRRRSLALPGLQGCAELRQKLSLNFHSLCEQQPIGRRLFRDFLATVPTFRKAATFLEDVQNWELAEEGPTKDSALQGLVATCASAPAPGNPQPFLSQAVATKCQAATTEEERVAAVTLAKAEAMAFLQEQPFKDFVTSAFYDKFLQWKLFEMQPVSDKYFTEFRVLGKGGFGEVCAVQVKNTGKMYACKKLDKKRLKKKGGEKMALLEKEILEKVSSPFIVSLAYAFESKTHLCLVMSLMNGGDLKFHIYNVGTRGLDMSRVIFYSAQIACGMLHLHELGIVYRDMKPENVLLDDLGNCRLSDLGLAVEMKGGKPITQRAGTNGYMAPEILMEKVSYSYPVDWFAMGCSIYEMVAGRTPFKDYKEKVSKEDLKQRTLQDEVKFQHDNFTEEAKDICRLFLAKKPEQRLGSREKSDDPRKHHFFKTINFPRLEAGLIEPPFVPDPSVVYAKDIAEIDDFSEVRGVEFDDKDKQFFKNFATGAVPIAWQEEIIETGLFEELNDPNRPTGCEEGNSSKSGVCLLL

[10] = target: T1, Rhodopsin kinase GRK7 (Homo sapiens); settings: at 1 µM

Sequence of RAC-beta serine/threonine-protein kinase (Homo sapiens) (P31751 whole entry): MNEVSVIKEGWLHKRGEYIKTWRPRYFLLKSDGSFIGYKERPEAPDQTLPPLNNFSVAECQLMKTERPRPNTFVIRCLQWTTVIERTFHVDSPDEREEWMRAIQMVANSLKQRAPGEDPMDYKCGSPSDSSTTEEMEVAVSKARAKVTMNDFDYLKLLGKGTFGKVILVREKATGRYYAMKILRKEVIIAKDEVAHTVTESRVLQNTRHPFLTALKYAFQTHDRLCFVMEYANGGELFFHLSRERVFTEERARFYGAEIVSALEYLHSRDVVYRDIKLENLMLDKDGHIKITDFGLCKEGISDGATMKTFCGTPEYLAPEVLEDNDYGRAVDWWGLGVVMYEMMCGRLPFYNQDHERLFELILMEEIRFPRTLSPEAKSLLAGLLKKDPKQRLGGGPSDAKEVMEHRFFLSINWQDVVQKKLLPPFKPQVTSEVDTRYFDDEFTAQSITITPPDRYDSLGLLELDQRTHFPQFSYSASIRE
Sequence of RAC-alpha serine/threonine-protein kinase (Homo sapiens) (P31749 whole entry): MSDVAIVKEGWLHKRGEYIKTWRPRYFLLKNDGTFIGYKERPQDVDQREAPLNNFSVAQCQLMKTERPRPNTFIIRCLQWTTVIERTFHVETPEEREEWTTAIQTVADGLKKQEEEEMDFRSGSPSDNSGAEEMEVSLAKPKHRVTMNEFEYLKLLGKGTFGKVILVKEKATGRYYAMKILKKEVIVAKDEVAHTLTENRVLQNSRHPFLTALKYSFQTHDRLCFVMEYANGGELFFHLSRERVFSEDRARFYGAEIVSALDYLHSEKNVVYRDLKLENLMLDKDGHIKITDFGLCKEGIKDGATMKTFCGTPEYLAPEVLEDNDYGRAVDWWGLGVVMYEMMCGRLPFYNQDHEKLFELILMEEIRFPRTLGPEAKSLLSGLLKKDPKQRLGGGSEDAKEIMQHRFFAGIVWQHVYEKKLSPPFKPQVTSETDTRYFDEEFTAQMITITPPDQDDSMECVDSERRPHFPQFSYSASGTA

Row | Structure (SMILES) | inhibition [1] [%] | inhibition [2] [%] | inhibition [3] [%] | inhibition [4] [%] | inhibition [5] [%] | inhibition [6] [%] | inhibition [7] [%] | inhibition [8] [%] | inhibition [9] [%] | inhibition [10] [%]
1 | CN(C)c1cc2c(Nc3ccc4nc(Cc5ccccc5)[nH]c4c3)ncnc2cn1 | 1.02 | 0.52 | 2.3 | 2.71 | 1.37 | 3.27 | 2.98 | 6.85 | 20.5 | 22.6
2 | [O-][S+]1CCN(Cc2ccc(-c3ccc4ncnc(Nc5ccc(OCc6ccccc6)c(F)c5)c4c3)o2)CC1 | 0.83 | -0.19 | 2.53 | 0.9 | 0.99 | 1.21 | 3.78 | -2.01 | 1.86 | -0.58
3 | c1cnn2ncc(-c3ccnc(Nc4ccc5c(c4)OCCO5)n3)c2c1 | 0.86 | 0.95 | 2.29 | 1.47 | 1.09 | 2.1 | 7.21 | 4.01 | 4.35 | 2.89
4 | Fc1cccc(COc2ccc(Nc3ncnc4sc(-c5cccs5)cc34)cc2Cl)c1 | 0.07 | -0.67 | -0.49 | 0.01 | 0.23 | 1.25 | 1.48 | 1.31 | 7.27 | -0.21
5 | NCc1ccc(-c2nc(-c3ccc(Cl)c(O)c3)c(-c3ccncc3)[nH]2)cc1 | 0.06 | 0.47 | -1.18 | -0.26 | -0.23 | 0.68 | -0.28 | -0.98 | -2.26 | 2.84
6 | Cc1nnc(-c2ccc(C)c(-c3ccc(C(=O)Nc4cccc(C#N)c4)cc3)c2)o1 | 0.44 | 0.29 | 0.76 | 0.57 | 1.16 | 1.22 | 2.81 | 3.91 | 2.5 | 7.22
7 | COc1cc2c(cc1Nc1nc(N3CCc4ccccc43)c3cc[nH]c3n1)N(C(=O)CN(C)C)CC2 | 1.38 | 1.39 | 0.6 | 1.42 | 1.23 | 1.23 | 1.54 | -3.01 | -0.63 | -6.08
8 | CS(=O)(=O)CCN(CC#N)Cc1ccc(-c2ccc3ncnc(Nc4ccc(OCc5cccc(F)c5)c(Cl)c4)c3c2)o1 | -1.63 | -3.32 | -3.4 | -2.91 | -3.18 | -0.79 | 0.99 | 3.25 | 6.9 | 2.37
9 | COc1cc2ncn(-c3cc(OCc4ccccc4C(F)(F)F)c(C(N)=O)s3)c2cc1OC | -2.43 | -2.44 | -2.6 | -2.54 | -3.14 | -1.66 | 0.88 | 0.91 | 9.69 | 6.72
10 | CCn1c(-c2nonc2N)nc2c(C#CC(C)(C)O)nc(CN3CCCC3)cc21 | 8.37 | 54.9 | 10 | 55.5 | 18.8 | 78.7 | -2.28 | -0.02 | -4.34 | 3.4
11 | COc1ccc(-c2ccncc2)cc1C(N)=O | 0.88 | -0.34 | 0.41 | 2.06 | 1.15 | 2.9 | 5.49 | 5.53 | 9.86 | 2.23
12 | O=C1NC(=O)C(c2cccc(Cl)c2)=C1Nc1ccc(O)c(Cl)c1 | 0.39 | 1.25 | 0.32 | -0.16 | 0.98 | 0.23 | 2.15 | 1 | 0.66 | 6.41
13 | Nc1nc(-c2ccc3c(c2)C(=Cc2cc(Br)c(O)c(Br)c2)C(=O)N3)cs1 | -2.07 | -1.22 | -2.78 | -0.83 | -2.54 | -0.36 | 0.91 | 10.7 | -6.85 | 22.8
14 | NC(=O)c1cccc(Nc2nccc(Nc3cccc4[nH]ncc34)n2)c1 | -2.33 | 1.84 | -3.71 | -1.08 | -2.36 | -1.13 | -0.32 | 2.35 | -7.6 | 5.88
15 | NC(=O)c1ccc(-c2nc(-c3ccccn3)c(-c3ccc4c(c3)OCO4)[nH]2)cc1 | 0.43 | 0.86 | 1.27 | 1.16 | 0.75 | 0.48 | 0.64 | 5.54 | 1.63 | 6.3
16 | Cc1cccc(-c2n[nH]cc2-c2ccc3ncccc3n2)n1 | -0.73 | 0.02 | 0.56 | -0.22 | 2.42 | 2.13 | 0.46 | 3.16 | -0.51 | 5.08
17 | CNC(=O)c1cncc(/C=C/c2c(Cl)cccc2Cl)c1 | -2.98 | -2.11 | -2.93 | -2.77 | -3.04 | 0.11 | 3.3 | 4.35 | 10.6 | 8.22
18 | CCCN1CCC=C(c2ccc(Nc3nc(Nc4ccccc4C(N)=O)c4cc[nH]c4n3)c(C)c2)C1 | 0.97 | 1.22 | 1.3 | 1.5 | -0.2 | 5.51 | 6.79 | 31.4 | 11.2 | 20.5
19 | COc1cccc(-n2ncc3c(N/N=C/c4cccc(F)c4)ncnc32)c1 | -2.98 | -3.97 | -2.03 | -2.75 | -1.82 | -1.99 | 3.44 | 0.12 | 1.93 | 10.3
20 | COc1cc2ncn(-c3cc(O[C@H](C)c4ccccc4Cl)c(C(N)=O)s3)c2cc1OC | 1.41 | 2.07 | 2.49 | 2.19 | 0.81 | 1.74 | 3.78 | 15 | 5.01 | 10.8

Row | Structure (SMILES) | inhibition [1] [%] | inhibition [2] [%] | inhibition [3] [%] | inhibition [4] [%] | inhibition [5] [%] | inhibition [6] [%] | inhibition [7] [%] | inhibition [8] [%] | inhibition [9] [%] | inhibition [10] [%]
21 | NS(=O)(=O)c1ccc(N/N=C2\C(=O)Nc3ccc(C(=O)NCCc4c[nH]cn4)cc32)cc1 | 1.49 | 0.74 | 3.41 | 1.59 | 1.65 | 2.39 | 5.89 | 9.39 | 5.2 | 7.5
22 | COc1ccccc1Nc1ncc(-c2ccccc2)o1 | 1.37 | 1.71 | 0.6 | 2.82 | 0.12 | 3.9 | 2.46 | 3.95 | 10.1 | 2.31
23 | Nc1nc(-c2ccccn2)c(-c2ccc3ncccc3n2)s1 | 0.97 | 0.96 | 1.1 | 1.5 | 1.6 | 1.17 | 5.73 | 1.87 | 1.26 | -0.58
24 | Fc1cccc(COc2ccc(Nc3ncnc4cc(-c5ccc[nH]5)sc34)cc2Cl)c1 | -3.51 | -3.04 | -2.34 | -1.49 | -3.34 | -3.78 | 5 | 2.64 | 1.96 | 13.6
25 | CS(=O)(=O)CCNCc1ccc(-c2ccc3ncnc(Nc4ccc(OCc5cccc(F)c5)c(C(F)(F)F)c4)c3c2)o1 | 1.75 | 0.54 | 2.87 | 0.73 | 2.73 | 2.96 | 9.26 | 5.4 | 3.55 | 8.92
26 | CCn1c(-c2nonc2N)nc2cncc(C(=O)N3CC[C@H](N)C3)c21 | 3.33 | 19.5 | 3.72 | 13.3 | 5.44 | 32.9 | 6.84 | 8.03 | 3.41 | 10.7
27 | Nc1ncnc2occ(-c3ccc(NC(=O)Nc4cccc(C(F)(F)F)c4)cc3)c12 | 1.53 | 0.96 | 1.75 | 2.15 | 0.73 | 2.7 | 2.54 | 0.47 | 8.48 | 4.95
28 | COc1ccc(-c2coc3ncnc(N)c23)cc1 | 0.76 | 0.76 | 2.07 | 1.94 | 0.3 | 2.05 | 1.34 | 1.56 | 3.57 | 9.28
29 | CCN1CCC(CC(=O)Nc2n[nH]c3nc(-c4cccs4)c(Br)cc23)CC1 | -2.05 | -0.11 | -3.94 | -1.99 | -2.82 | 2.59 | -0.66 | -2.54 | -7.57 | -4.43
30 | COC(=O)Nc1nc2cc(Oc3cccc(NC(=O)Nc4cc(C(F)(F)F)ccc4F)c3)ccc2[nH]1 | 0.52 | 0.1 | -0.46 | -0.62 | 0.98 | 1.83 | 2.28 | 0.3 | -2.92 | 1.74
31 | CCn1c(-c2nonc2N)nc2c(N3CCCC3)nccc21 | -2.09 | -2.19 | -3.12 | -0.45 | -0.61 | 1.15 | 0.48 | 2.71 | -7.43 | 0.27
32 | O=C1NC(=O)C(N2CCc3ccccc32)=C1c1ccc(Cl)cc1 | 1.09 | 1.67 | 1.7 | 2.85 | 2.52 | 1.75 | 0.71 | 3.31 | 2.29 | 7.76
33 | Cc1cc(O)cc(C)c1/C=C/c1cncc(-c2nn[nH]n2)c1 | -2.92 | -4.1 | -1.95 | -2.32 | -2.52 | -2.46 | 1.06 | 5.14 | 2.35 | 4.65
34 | Cc1ccc(C(=O)NC2CCCCC2)cc1-c1ccc(C(=O)NCC2CC2)cc1 | 0.04 | 0.76 | 1.52 | 1.72 | 2.01 | 0.64 | -0.29 | -3.25 | 2.64 | 6.92
35 | CCc1cccc(NC(=O)Nc2ccc(Oc3ccc4nc(NC(=O)OC)[nH]c4c3)cc2)c1 | 1.36 | 0.06 | 1.23 | 1.45 | 2.78 | -0.71 | 2.37 | 2.68 | 4.8 | 15.6
36 | O=C(Nc1n[nH]c2nc(-c3ccco3)c(Br)cc12)C1CC1 | 0.59 | 0.53 | 2.1 | 2.15 | 0.47 | 1.46 | -0.71 | -0.55 | 3.55 | 4.09
37 | CC1=C(C(=O)Nc2ccc3[nH]ncc3c2)C(c2ccc3ccccc3c2)CC(=O)N1 (stereo not given) | 0.52 | 0.98 | 0.74 | 1.1 | 1.23 | 3.76 | 2.91 | 13.5 | 2.64 | 4.56
38 | COc1ccc2cc(-c3c(-c4ccncc4)nc(-c4ccc([S+](C)[O-])cc4)n3C)ccc2c1 (stereo not given) | 1 | 0.09 | 1.34 | 1.69 | 1.23 | 0.72 | -3.74 | -0.39 | 2.62 | 2.42
39 | COc1cc2ncn(-c3cc(O[C@@H](C)c4ccccc4Cl)c(C(N)=O)s3)c2cc1OC | 0.32 | 1.3 | 1.65 | 1.94 | 1.85 | 1.32 | 0.89 | 2.39 | 9.14 | 4.64
